High-throughput results deposited in PubChem by National Center for Advancing Translational Sciences (NCATS).
nsP2pro primary – inhibitors of chikungunya virus nsP2 protease. FRET peptide cleavage, nsP2pro, fluorescence 1 h. Potency, µM (doses to about 24.9 µM), for inactives: top-dose activity change, negative = inhibition, most hits filed as inhibitors. actives 1.1% (n = 31,000). AID 1964107. Q8JUX6; also: nearly all actives have a fitted effect of over 60% in size
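Recombinant nsP2pro (150 nM) was preincubated with compound 15 min at room temperature in 10 mM Tris-HCl pH 8.0, 0.01% Tween 20. Peptide 2 FRET substrate (2.5 uM) was then added and fluorescence read after 1 h. Seven-point series, up to 25 uM.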
nsP2 cell sec – cell-based CHIKV nsP2 protease inhibition, secondary | shares compounds with nsP2pro primary | cell-based CHIKV nsP2 protease reporter assay | Potency, µM (highest dose often 51.1 µM), without a hit: top-dose activity change, negative = inhibition, most hits filed as inhibitors | actives 10% (n = 450) | AID 1964100; also: nearly all actives have a fitted effect of over 70% in size
CHIKV NSP2 FL – full-length CHIKV NSP2 protease inhibition, selectivity | Potency, µM (series often up to 50.7 µM), without a hit: top-dose activity change, negative = inhibition, actives largely listed as inhibitors | shares compounds with nsP2pro primary | Full-length CHIKV NSP2 protease enzymatic counterscreen | actives 39% (n = 410) | AID 1964101; also: nearly all actives have a fitted effect of over 65% in size
Furin counterscr – inhibits human furin in a CHIKV nsP2 protease selectivity counterscreen | shares compounds with nsP2pro primary | actives 6% (n = 410) | AID 1964102 | Potency, µM (series often up to 50.6 µM), for the others: top-dose activity change, negative = inhibition, actives largely listed as inhibitors | Recombinant human furin enzymatic counterscreen, fluorogenic substrate
NS23 peptide cs – nsP2pro inhibition on native NS2/3 peptide substrate; AID 1964103; Potency, µM (top dose mostly 51 µM), for inactives: at the highest dose activity change, negative = inhibition, usual class: inhibitors; Purified CHIKV nsP2 protease, endogenous NS2/3 peptide cleavage; shares compounds with nsP2pro primary; actives 34% (n = 410); also: nearly all actives have a fitted effect of over 55% in size
Papain counter – papain protease inhibition, counterscreen for nsP2pro inhibitors. shares compounds with nsP2pro primary. purified papain protease activity, enzymatic inhibition. Potency, µM (titrated, usually from 51 µM), inactives show at the top dose activity change, negative = inhibition, usual class: inhibitors. actives 5% (n = 410)
nsP2pro conf qHTS – confirmation of CHIKV nsP2 protease inhibitors; Potency, µM (highest dose often 25.5 µM), for inactives: top-dose activity change, negative = inhibition, actives largely listed as inhibitors; shares compounds with nsP2pro primary; CHIKV nsP2 protease enzymatic activity, qHTS; actives 43% (n = 410); also: nearly all actives have a fitted effect of over 75% in size
HCV NS3 counter – selectivity counter-screen for CHIKV nsP2 protease inhibitors: HCV NS3/4A | Potency, µM (doses to about 50.9 µM), most hits filed as inhibitors | actives 20% (n = 410) | shares compounds with nsP2pro primary | AID 1964106 | HCV NS3/4A protease biochemical counterscreen; also: nearly all actives have a fitted effect of over 55% in size
Active calls of the source: *; i = inactive; ? = inconclusive; . = no result given; [ ] = dose if it differs, or a comment. The entries come from a sample that favours hits as a whole. Calls follow the shape of the full dose curve. % is scaled to controls: 0 for no effect and ±100 for the full control effect; potency is read from the fitted curve at half-maximal effect.

SMILES	nsP2pro primary	nsP2 cell sec	others
C=C1C(=O)O[C@@H]2/C=C(\CO)CC/C=C(\CO)[C@H](OC(C)=O)C(OC(=O)C(C)CC)C12 (some centres undefined)	-3%[10 µM]	.
CC(C)NC(=O)O[C@@H]1CC[C@]2(C)C(CC[C@@H](O)[C@H]2CC(=O)NCc2ccccc2)[C@]1(C)CO (some centres undefined)	29%	.
C=C1C(=O)OC2C1C(O)CC1(C)C(O)CCC(C=O)C21 (centres undefined)	?	-6%	CHIKV NSP2 FL=-11%;Furin counterscr=-2%;NS23 peptide cs=-18%;Papain counter=-11%;nsP2pro conf qHTS=-24%;HCV NS3 counter=i
Cc1nn(-c2ccc(F)cc2)c(C)c1[C@@H]1C=C[C@@H](NC(=O)NC(C)C)C1	-8%[39.2 µM]	.
C=C(C)C(=O)O[C@H]1C[C@@](C)(O)C2(O)CCC(C)(/C=C3/OC(=O)C(COC)=C31)O2 (some centres undefined)	?	?	CHIKV NSP2 FL=?;Furin counterscr=-10%[33.5 µM];NS23 peptide cs=?;Papain counter=-9%[33.5 µM];nsP2pro conf qHTS=?;HCV NS3 counter=?
O=C(NC(c1ccco1)c1cc(Cl)c2cccnc2c1O)c1cccs1 (centres undefined)	-20%	.
Cc1ccc(OCC(=O)N2CCN(CCc3ccncc3)CC2)cc1C	-16%	.
CC[C@H](C)[C@@H]([C@@H](CC(=O)N1CCC[C@H]1[C@H](OC)[C@@H](C)C(=O)N[C@@H](Cc1ccccc1)c1nccs1)OC)N(C)C(=O)[C@@H](NC(=O)C(C)(C)N)C(C)C	7%	.
CN(C)c1ccc(CNc2nc(-c3ccco3)nn2C(=O)c2cccc([N+](=O)[O-])c2)cc1	-5%	.
O=C1COCC2(CN(c3ccc(C(F)(F)F)cn3)C2)CN1c1ccccc1F	11µM*	.
CCn1ccc(C(=O)N2[C@@H]3CC[C@H]2CC(NC(=O)c2ccc(F)cc2)C3)n1 (some centres undefined)	-1%	.
CN1CCN(c2ccc(NC(=O)c3cccs3)cn2)CC1	-10%	.
CCOC(=O)C1CCN(C(=O)C2(NC(=O)Nc3ccccc3Cl)CC2)CC1	-3%	.
COc1ccc(-n2nc(C(=O)O)c(=O)n(C)c2=O)cc1	-24%	.
CCOc1ccc(CCNC(=O)c2cc3sccc3n2Cc2ccccc2)cc1OCC	-6%	.
CC(=O)N1CCN(c2ccc(OCC3COC(Cn4ccnc4)(c4ccc(Cl)cc4Cl)O3)cc2)CC1 (centres undefined)	22%	.
O=C(c1cccn2cncc12)N1CCOCC1	i	.
Cc1c(P(=S)(c2ccccc2)c2ccccc2)c2ccccc2n1Cc1ccccc1	i	.
COc1ccc(CNS(=O)(=O)c2cc(-c3[nH]ncc3C(=O)N3CCCC3)oc2C)cc1	7.1µM*	6%	CHIKV NSP2 FL=?;Furin counterscr=-7%;NS23 peptide cs=-4%;Papain counter=-6%;nsP2pro conf qHTS=-8%;HCV NS3 counter=?
COc1cc(CC(=O)O)ccc1O	-22%	.
COc1ccccc1-c1cc(C(=O)N2CCN(c3ncccn3)CC2)nn2cccc12	0%	.
Cc1cc2nc3c(=O)[nH]c(=O)nc-3n(C[C@H](O)[C@H](O)[C@H](O)COP(=O)(O)OP(=O)(O)OC[C@H]3O[C@@H](n4cnc5c(N)ncnc54)[C@H](O)[C@H]3O)c2cc1C	-8%[10 µM]	.
O=C(NC1CCCC1)N1CCCC(Cn2cnc3cccnc32)C1 (centres undefined)	2%	.
COc1cc(/C=C2\C(=O)Nc3ccccc32)ccc1O	i	.
COC(=O)[C@@]1(O)C=CC[C@@H]2[C@@]3(C)C[C@@H](c4ccoc4)OC(=O)[C@H]3CC[C@]21C	2.7µM*	5%[33.5 µM]	CHIKV NSP2 FL=-23%[33.5 µM];Furin counterscr=2%[33.5 µM];NS23 peptide cs=4%[33.5 µM];Papain counter=1%[33.5 µM];nsP2pro conf qHTS=?;HCV NS3 counter=i
SMILES	nsP2pro primary	nsP2 cell sec	others
Cc1nnc(-c2cnn(C)c2N)n1Cc1cncn1C	i	.
CCCCC1C(=O)N(c2ccccc2)N(c2ccc(O)cc2)C1=O (centres undefined)	8.8µM*	?	CHIKV NSP2 FL=21µM*;Furin counterscr=-13%;NS23 peptide cs=6.5µM*;Papain counter=-12%;nsP2pro conf qHTS=8µM*;HCV NS3 counter=i
Cc1cc(C)nc(NC(=S)N2CCN(c3ccc4ncccc4c3[N+](=O)[O-])CC2)c1	0%	.
CC(=O)Nc1ccccc1	-2%	.
Cc1oc(=O)oc1COC(=O)[C@@H]1N2C(=O)[C@@H](NC(=O)[C@H](N)c3ccccc3)[C@H]2SC1(C)C	0%	.
O=C(C1CCCN1C(=O)C1CC1)N1CCCC(c2nc3ncccc3[nH]2)C1 (centres undefined)	2%	.
Nc1ccc2c(c1)S(=O)(=O)NC2=O	4%	.
O=C1NC(=O)/C(=C/c2cccn2-c2ccc(P(O)O)cc2)N1	-8%	.
CC(=O)OC[C@]12C[C@H](O)C(C)=C[C@H]1O[C@@H]1[C@H](O)[C@@H](O)[C@@]2(C)[C@]12CO2	-2%	.
CCCCOc1ccc(OCCCN2CCOCC2)cc1	12%	.
COCC(=O)N[C@@H]1CN(Cc2cccn2C)C[C@H]1CO	-15%	.
O=[S+]([O-])(/C=C/c1nc(Nc2cc(F)cc(F)c2)c2ncn(CC(F)F)c2n1)c1ccccc1	-9%	.
Oc1ccc(NCc2ccccc2OCc2ccccc2F)cc1	8.9µM*	?	CHIKV NSP2 FL=23µM*;Furin counterscr=-3%;NS23 peptide cs=21µM*;Papain counter=-10%;nsP2pro conf qHTS=?;HCV NS3 counter=?
COC(=O)Nc1cc(-c2ccncc2)nn1C	4%[39.2 µM]	.
COC1CCC(C(=O)N2CCC3(CC2)OC(=O)N(CCOc2ccccc2)C3(C)c2cccnc2)CC1 (centres undefined)	3%	.
CC1=CC2/C=C(\C)CCC(O)C(O)/C=C/C(=O)OC23C(=O)NC(CC(C)C)C3C1C (centres undefined)	-14%[10 µM]	.
CCN(CC)C(=O)[C@@H]1CCC[C@@H](NC(C)=O)CN(C)C(=O)C1	-7%[39.2 µM]	.
COc1ccc(C(=O)N(Cc2ccco2)Cc2ccco2)c(O)c1	5µM*	21µM*	CHIKV NSP2 FL=?;Furin counterscr=-7%;NS23 peptide cs=?;Papain counter=-6%;nsP2pro conf qHTS=?;HCV NS3 counter=?
